Screens as filed in PubChem.
The list is not random: actives were taken first. Their share in the collection is about 4.4%.
p53ts 39C kill: p53ts cell cytotoxicity, nonpermissive temperature; H1299-p53A138V viability at 39C, ATP luminescence, 24 h; Potency, µM (highest dose often 46.1 µM), actives largely listed as cytotoxic; hit rate 1.5% among 130,000; AID 902; also: nearly all actives have a fitted effect of over 55% in size
HPGD block: inhibitors of human 15-hydroxyprostaglandin dehydrogenase (HPGD) | purified HPGD, NADH fluorescence kinetic, PGE2 substrate | P15428 | hit rate 4.3% among 150,000 | Potency, µM, usual class: inhibitors; active = well fitted inhibition curve with a large enough effect, not every such curve was filed as active; inconclusive = small, poorly fitted or top-dose-only effect, or another doubt; inactive = no such curve, though single readings can be large or run the other way
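20 nM HPGD preincubated 15 min at room temperature with compound in 50 mM Tris-HCl pH 8, 0.01% Tween 20. Started with 1 mM NAD+ and 30 uM prostaglandin E2; NADH fluorescence (360/450 nm) read 5 times over 30-s intervals, last minus first.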
12-hLO inh: 12-hLO (ALOX12) enzyme inhibition; hit rate 0.12% among 150,000; AID 1452; purified 12-hLO, xylenol orange hydroperoxide absorbance; Potency, µM (series often up to 57.1 µM), usual class: inhibitors; also: nearly all actives have a fitted effect of over 55% in size
Target sequence (P18054 whole entry, looked up): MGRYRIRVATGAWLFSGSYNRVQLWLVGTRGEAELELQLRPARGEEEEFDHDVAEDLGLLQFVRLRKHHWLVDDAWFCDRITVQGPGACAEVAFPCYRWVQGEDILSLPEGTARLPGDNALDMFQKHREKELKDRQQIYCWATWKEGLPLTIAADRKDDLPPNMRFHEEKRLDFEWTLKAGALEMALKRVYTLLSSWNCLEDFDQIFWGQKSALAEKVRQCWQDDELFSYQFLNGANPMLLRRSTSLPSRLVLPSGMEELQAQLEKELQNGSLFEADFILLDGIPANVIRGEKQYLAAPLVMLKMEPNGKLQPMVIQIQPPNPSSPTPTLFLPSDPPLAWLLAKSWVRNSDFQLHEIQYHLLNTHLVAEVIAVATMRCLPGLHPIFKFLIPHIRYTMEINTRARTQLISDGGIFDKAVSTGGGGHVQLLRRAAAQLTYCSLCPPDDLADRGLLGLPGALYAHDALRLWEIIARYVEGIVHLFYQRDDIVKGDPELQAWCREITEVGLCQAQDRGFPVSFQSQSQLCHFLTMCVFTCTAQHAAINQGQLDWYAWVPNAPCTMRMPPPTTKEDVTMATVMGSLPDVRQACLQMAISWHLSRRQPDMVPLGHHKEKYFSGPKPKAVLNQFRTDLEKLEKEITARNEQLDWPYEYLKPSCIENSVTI
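Hydroperoxide output read as Fe(III)-xylenol orange absorbance, 573-to-405 nm ratio, after 30 min reaction with 40 uM arachidonic acid. Enzyme: 150 nM purified human 12hLO, 15 min compound preincubation; 25 mM Hepes pH 7.0, room temperature.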
p53ts 32C kill: kills p53ts cells at the permissive temperature; Potency, µM (series often up to 46.1 µM), hits mostly cytotoxic; hit rate 0.93% among 130,000; H1299-p53A138V at 32C, ATP luminescence viability, 24 h; AID 924; also: nearly all actives have a fitted effect of over 55% in size
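Cells: H1299 p53ts (A138V), 600/well, pre-incubated 16–30 h at 37C. Cpd up to 46 uM, 24 h, 32C. Readout: ATPlite luminescence, 20 min RT. Normalization: DMSO vs tamoxifen 100 uM. AC50 by Hill equation.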
A number is an active result; . = inactive; ? = inconclusive; / = no result given; [ ] = remark or other dose. Unless noted, calls follow the shape of the dose curve; as a rule, active = well fitted curve in the direction sought with a large enough effect; inconclusive = small, poorly fitted or top-dose-only effect, or another doubt; inactive = no such curve, though single readings can be large; an effect the other way counts as inactive or inconclusive.

SMILES	p53ts 39C kill	HPGD block	12-hLO inh	p53ts 32C kill
COc1ccccc1C(=O)Nc1cccc(OCc2cc(=O)n3c(C)csc3n2)c1	.	/	/	.
O=C(CCSc1ccc(Cl)cc1)N1CCCCCC1	/	10µM	.	/
CCN(CC)CCCOc1ccc(Cl)c(Cl)c1	/	.	.	/
COc1ccc2c(c1)CC(C(=O)Nc1cc(Cl)ccc1C)CO2 (stereo not drawn)	.	/	/	.
CCOC(=O)c1cc(-c2ccc(OC)cc2)n(CCC(=O)NCCc2ccc(OCC)c(OCC)c2)c1C	.	/	/	.
COc1cccc2c1NC(C(=O)O)C1CC=CC21 (stereo not drawn)	.	?	.	.
COc1ccc2c(Cl)c(C(=O)NCC3CCCO3)sc2c1Cl (stereo not drawn)	/	.	.	/
COC(=O)c1ccc(C(NC(=O)OCc2ccccc2)/C(C)=C/[C@@H](C)C(=O)N2CCN(C)CC2)cc1 (stereo partly drawn)	.	.	.	.
O=C(N/N=C/c1ccco1)c1cc(-c2cccc3ccccc23)n[nH]1	/	25.1µM	.	/
COc1cc(/C=C(\C#N)C(=O)c2ccc(O)c(O)c2)cc(I)c1O	.	18µM	?	.
Cc1c(C(=O)N2CCCCC2)sc(NC(=O)C(C)C)c1C#N	.	12.6µM	.	.
Brc1ccc(-c2nc(-c3ccccn3)no2)o1	6.3µM	.	.	7.9µM
O=c1c(S(=O)(=O)c2ccccc2)cn(Cc2cccc(F)c2)c2cc(N3CCOCC3)c(F)cc12	/	/	/	.
Cc1cc2nn(-c3ccc(F)cc3)nc2cc1NC(=O)c1cccc2c(Cl)cccc12	.	/	/	.
CCOC(=O)C1CCCN(c2c(N3CCc4ccccc4C3)c(=O)c2=O)C1 (stereo not drawn)	.	28.2µM	.	.
CCCc1c(OCCCOc2ccc(OCC(=O)O)cc2)ccc(CC=O)c1O	.	.	.	.
Fc1cccc(F)c1/C=C/c1ccc2ccccc2n1	/	/	.	/
O=C(/C=C/c1cccc(Cl)c1)NCc1cccs1	/	32µM	.	/
CC(C)OC(=O)CSc1nc2ccccc2s1	.	16µM	.	.
Cc1ccc(-n2nc(C(=O)Nc3ccc(F)cc3F)c3c4ccccc4n(C)c3c2=O)cc1	.	/	/	.
CC(C)c1ccc(Nc2cc(C(=O)NCCc3ccccc3)c3ccccc3n2)cc1	.	/	/	.
O=C(Nc1cccs1)Nc1cc(C(F)(F)F)ccc1Cl	25µM	/	/	.
CN(Cc1ccc(OC(F)F)cc1)C(=O)c1ccc2nccnc2c1	.	.	.	.
c1ccc(OCc2nnc3sc(C4COc5ccccc5O4)nn23)cc1 (stereo not drawn)	.	7.08µM	.	.
NCCCCCCCCCCNS(=O)(=O)c1cccc2c(Cl)cccc12	15.8µM	.	.	25.1µM
SMILES	p53ts 39C kill	HPGD block	12-hLO inh	p53ts 32C kill
NC(=O)C1CCN(C(=O)c2ccc(NC(=O)c3nsc4ccccc34)cc2)CC1	2.5µM	/	/	2µM
CCOC(=O)c1ccc(NC(=O)CC2C(=O)N(c3ccccc3)C(=O)N2Cc2ccc(C)cc2)cc1 (stereo not drawn)	.	/	/	.
O=C(NCC(c1cccnc1)N1CCOCC1)C(=O)Nc1ccc(F)cc1 (stereo not drawn)	.	/	/	.
CCN1CCN(c2cc(C)c3cc(NC(=O)Cc4ccc(OC)c(OC)c4)ccc3n2)CC1	.	?	.	.
C/C(=N/OCC(=O)Nc1ccc(C)cc1C)c1cccs1	/	7.94µM	.	/
CSc1ccc(Cl)c(C(=O)OCC(=O)NCC(C)C)c1	/	14µM	.	/
COc1cccc(OC)c1OCCNC[C@@H]1CSc2ccccc2O1	?	/	.	.
O=[N+]([O-])c1ccc(CCO)cc1	.	.	.	.[1.84 µM]
COc1ccc(CCNC(=O)c2ccc3c(c2)N(Cc2ccc(F)cc2)C(=O)CS3)cc1OC	.	/	/	.
Cc1occc1-c1nnc(SCC(=O)NCc2ccco2)n1CC(C)C	.	.	.	.
COc1cccc(-c2nc(NC3CCNCC3)c3ccccc3n2)c1	15.8µM	/	/	?
C=CCOC(=O)c1cc(-c2ccc(/C=C3\C(=O)NC(=O)C(C#N)=C3C)o2)ccc1Cl	/	16µM	.	/
O=C(Nc1cccc(Cl)c1)N1CCC(CN2CCOCC2)CC1	.	/	/	.
O=[N+]([O-])c1cc(/C=N/O)ccc1Sc1ccccc1	/	25.1µM	.	/
CCCC1=Nc2cc(C(=O)NCC(C)c3ccccc3)ccc2Sc2ccccc21 (stereo not drawn)	.	/	/	?
O=C1C=CC(=O)N1N(c1ccccc1)c1ccccc1	/	1.4µM	?	/
O=C(C1CC(c2ccccc2O)=NO1)N1CCc2ccccc2C1 (stereo not drawn)	/	16µM	.	/
Cc1ccc2cc3c(N)c(C(=O)N4CCOCC4)sc3nc2c1	?	/	.	?
CCOC(=O)c1c(C)[nH]c(C)c1S(=O)(=O)N1CCC(C(=O)N2CCN(c3cccc(C)c3C)CC2)CC1	.	/	/	.
CN(C(=O)c1ccccc1Cl)C1CCCCC1	.	28.2µM	.	.
COc1ccccc1C(=O)Nc1c(C(=O)N(CCN(C)C)Cc2ccco2)oc2ccccc12	20µM	/	/	.
COc1ccc(Cn2ccc3nc(C)c(C(=O)N4CCN(c5ccccc5F)CC4)cc3c2=O)cc1	?	/	/	.
COc1ccc(Cl)cc1-n1c(N)c(C(N)=O)sc1=S	.	28µM	.	.
O=[N+]([O-])/C(=C\Nc1ccccc1Cl)S(=O)(=O)c1ccccc1	/	31.6µM	.	/
Cc1c(Cl)cccc1NS(=O)(=O)c1ccc(NS(=O)(=O)c2ccc3c(c2)OCCO3)cc1	.	/	/	.
SMILES	p53ts 39C kill	HPGD block	12-hLO inh	p53ts 32C kill
O=C(Nc1ccc(N2C(=O)C3C4C=CC(C4)C3C2=O)cc1)Nc1cccnc1 (stereo not drawn)	.	18µM	.	.
O=C(CCCn1c(=O)c2cccn2c2cccnc21)Nc1ccccc1C(F)(F)F	.	/	/	.
N#Cc1c(-c2ccccc2)nc(SCC(=O)Nc2ccccc2F)[nH]c1=O	/	16µM	.	/
NC(=O)Cn1c(=O)n(CCCCCC(=O)NCc2ccccc2)c(=O)c2sccc21	.	/	/	.
CCc1nnc(NC(=O)c2cccc(S(=O)(=O)N(C)c3ccccc3)c2)s1	/	28µM	.	/
COc1ccc(OC)c(-c2ccc(C(=O)O)o2)c1	/	?	.[0.00818 µM]	/
O=C(CC(c1ccccc1)c1ccccc1)NCCO	.	.	.	.
CCc1nnc(SCC(=O)N2CCCc3ccccc32)nc1CC	.	.	.	.
CC(C)=CCCC(C)NC(=O)NC1CCCCC1 (stereo not drawn)	.	35µM	.	.
CC1CCC2C(=O)N3C(CCC(C)C3c3ccc(-c4ccco4)cc3)C(=O)N2C1c1ccc(-c2ccco2)cc1 (stereo not drawn)	.[9.22 µM]	/	/	.[9.22 µM]
c1ccc(-c2csc3nnc(SCc4ccc5c(c4)OCO5)n23)cc1	.	22µM	.	.
CCOC(=O)c1c(N)sc(C(=O)N2CCCCC2)c1C	.	8.91µM	.	.
COc1ccc(N2C(=O)C(CC(=O)Nc3ccc(Cl)cc3)N(Cc3ccc4c(c3)OCO4)C2=O)cc1 (stereo not drawn)	.	/	/	.
N/C(=N\OC(=O)c1ccc(Cl)cc1Cl)c1ccccc1	/	14µM	.	/
CCCCOc1ccccc1CC1C(=O)Nc2ccc(Br)cc21 (stereo not drawn)	12.6µM	/	/	?
COc1ccc(C(=O)Nc2sc(C(=O)N(C)C)c(C)c2C#N)cc1[N+](=O)[O-]	/	.	.	/
COc1cccc(-c2cc(C(=O)N/N=C/c3ccccc3O)[nH]n2)c1	10µM	.	.	?
O=c1c(-c2ccccc2)nc2cnc(N3CCOCC3)nc2n1C[C@H]1CCCO1	.	/	/	.
